Bioassay records from PubChem BioAssay.
Sampled rows, rich in hits. Any-hit rate of the full collection: about 4.1%.
ssDAF12 agonist: activators of S. stercoralis DAF-12 nuclear receptor | AID 652126 | activation, % at 6.8 µM | 370,000 tested, 1% active | HEK293 ssDAF-12/GRIP1 lit1-tk-luc reporter, luminescence; % of 3 µM dafachronic acid response;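 active = activation above the mean over all tested compounds plus 3 SD, cut at about 0.9% in these data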;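 also: 0% = DMSO-only wells and 100% = 3 µM delta7-dafachronic acid wells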
DAX1 inh-1: inhibits human nuclear receptor DAX1 | P51843 | HEK293 Gal4-DAX1 luciferase reporter, luminescence | inhibition, % at 6.75 µM | 340,000 tested, 0.99% active | AID 504766;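 active = inhibition above the mean over all tested compounds plus 3 SD, cut at about 4.2% in these data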;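 also: 0% = DAX1-transfected cells with DMSO and 100% = empty-vector control cells with DMSO; inhibition shows as a rise in luminescence from relieved DAX1 repression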
hcDAF12 agonist: H. contortus DAF-12 activation, primary screen; HEK293 hcDAF-12 lit1-tk-luc reporter, luminescence; 0% DMSO, 100% Δ7-dafachronic acid; activation, % at 6.8 µM; 370,000 tested, 1.4% active; AID 652067;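 active = activation above the mean of all tested compounds plus 3 SD, cut at about 5.5% in these data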;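 also: 100% = response to 3 µM Δ7-dafachronic acid high control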
DAX1 inh-2: blocks DAX1 repression of SF-1 activated StAR promoter; inhibition, % at 6.8 µM; 370,000 tested, 1.1% active; AID 652010; HEK293T StAR-luciferase reporter, SF-1/DAX-1 repression relief;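 active = inhibition above the mean over all tested compounds plus 3 SD, cut at about 3.6% in these data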;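 also: 0% = DAX-1 cells with DMSO and 100% = cells lacking DAX-1 with DMSO; higher inhibition means more luminescence from relief of DAX-1 repression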
hgDAF-12 ag: activates the H. glycines DAF-12 receptor ligand-binding domain; HEK293 GAL4-hgDAF12 UAS-luciferase reporter, agonist luminescence; normalized to butyrate control; activation, % at 6.8 µM; 370,000 tested, 1.8% active;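 active = activation above a cutoff set at the mean of all screened compounds plus 3 SD, cut at about 10% in these data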;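 also: 0% = DMSO wells and 100% = sodium butyrate wells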
DAX1 conf: NR0B1 (human) inhibition, confirmation; inhibition, % at 6.8 µM; HEK293T StAR-promoter luciferase reporter, SF-1/DAX-1 repression; AID 652134; shares compounds with DAX1 inh-2; 2,400 tested, 87% active;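 active = inhibition above the average of every tested compound plus 3 SD, cut at about 3.8% in these data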;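 also: 0% = DAX-1 cells with DMSO and 100% = no DAX-1 control cells with DMSO; active compounds raise luminescence by relieving repression of the StAR reporter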
Target sequence (P51843 whole entry, looked up): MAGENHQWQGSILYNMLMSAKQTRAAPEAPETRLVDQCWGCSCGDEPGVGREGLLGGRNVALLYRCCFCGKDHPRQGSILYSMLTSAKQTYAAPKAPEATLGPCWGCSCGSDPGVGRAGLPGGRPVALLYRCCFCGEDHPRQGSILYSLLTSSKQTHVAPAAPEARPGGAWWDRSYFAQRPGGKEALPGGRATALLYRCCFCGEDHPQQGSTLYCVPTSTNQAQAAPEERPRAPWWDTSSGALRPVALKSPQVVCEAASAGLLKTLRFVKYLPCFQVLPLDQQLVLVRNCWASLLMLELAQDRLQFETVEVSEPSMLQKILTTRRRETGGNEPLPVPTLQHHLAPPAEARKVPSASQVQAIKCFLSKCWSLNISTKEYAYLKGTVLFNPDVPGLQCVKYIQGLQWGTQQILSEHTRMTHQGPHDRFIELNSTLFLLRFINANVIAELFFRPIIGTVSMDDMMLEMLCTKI
SF1 mutant ctr: nonselective inhibitor or artifact in SF-1 mutant DAX1 counter-screen; shares compounds with DAX1 inh-2; HEK293 StAR-luciferase, SF-1 AF2 mutant, luminescence; inhibition, % at 6.8 µM; 2,400 tested, 78% active;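 active = inhibition above the mean of all tested compounds plus 3 SD, cut at about 3% in these data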;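 also: 0% = DAX-1 transfected cells with DMSO and 100% = cells without DAX-1 with DMSO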
The depositor's hits bear a star; . = no result given.

SMILES	ssDAF12 agonist	DAX1 inh-1	hcDAF12 agonist	DAX1 inh-2	hgDAF-12 ag	DAX1 conf	SF1 mutant ctr
O=C(Nc1ccc(Cl)cc1)Nc1ccc2c(c1)OCO2	0	1	5.7*	6.4*	12*	8.7*	6.6*
CCc1cccc2c(C(=O)CN3C(=O)NC4(CCCCCC4)C3=O)c[nH]c12	-2	-1	-1	13*	-8	10*	-5
O=c1c2ccc(Cl)cc2nc(-c2ccc([N+](=O)[O-])cc2)n1O	-1	1	-1	-1	-2	.	.
CC(NC(=O)C1CCN(CCOc2ccc(Cl)cc2)CC1)c1cccc2ccccc12 (configuration not stated)	-1	.	-2	0	-1	.	.
O=C(C[C@H]1C[C@H](C(=O)N2CCOCC2)[C@@]2(CCC3CCCC3)c3[nH]c4cc(-c5ccco5)ccc4c3CCN2C1=O)NCCc1ccccn1	-1	-1	-2	4.6*	-3	-1	-1
Nc1[nH]c(C(=O)c2ccccc2)c(-c2ccc(Br)cc2)c1C(=O)c1ccccc1	-1	.	-1	0	0	.	.
O=C(CNC(=O)c1cccs1)c1ccc(F)cc1	0	1	5	4.7*	13*	16*	6.9*
CCOc1ccc(CCN2C(=S)N([C@@H](CC(C)C)CN3CCCC3CN3C(=S)NC[C@@H]3CC(C)C)C[C@@H]2Cc2ccccc2)cc1 (some centres not stated)	-1	1	-1	4.8*	-2	-2	-2
O=C(C1CCCO1)N1CCN(C2=Nc3ccccc3Sc3ccccc32)CC1 (configuration not stated)	-1	.	0	0	-1	.	.
N/C(=N\OC(=O)c1ccco1)c1ccc(Br)cc1	1	2	4	4.7*	10	7.2*	4.4*
COc1ccc(NC(=O)COC(=O)c2cc(C)oc2C)c([N+](=O)[O-])c1	-1	0	-1	4.6*	-1	-2	-2
Cc1ccc(NC(=O)[C@@H]2CCCN2S(=O)(=O)c2cccc3cccnc23)c(C)c1	-1	.	-3	.	-3	.	.
COc1cccc(C=Cc2nccc3ccccc23)c1OC	-1	0	4	6.1*	11*	3.8*	2
O=C(CCS(=O)(=O)c1ccccc1)N1CCN(c2ccccc2)CC1	-1	1	5	9.3*	5	6.8*	3.7*
O=c1[nH]c(COc2ccc(Cl)cc2Cl)nc2ccccc12	0	1	0	5.2*	7	13*	6.8*
O=C(c1ccc(CS(=O)c2ccccc2Cl)o1)N1CCN(C2CCCCC2)CC1 (configuration not stated)	0	1	-1	6.9*	-1	5.8*	-5
COc1cc(-c2cc(=O)c3c(O)cc(O)cc3o2)cc(OC)c1OC	-2	.	-2	-1	-4	.	.
COc1ccc(-c2coc3cc(O)ccc3c2=O)cc1	0	2	5	4.9*	8	11*	5.1*
Clc1ccccc1-c1nc(N/N=C/c2cccnc2)c2ccccc2n1	-2	-1	-1	-2	-2	.	.
Cc1ccc(C(=O)Nc2ccc(Cl)cc2C)c(Cl)c1	0	1	5	6.7*	12*	7.2*	5.4*
Cc1cccc(NS(=O)(=O)c2ccc(C(=O)NCC3(N4CCCCC4)CCCCC3)cc2)c1C	0	1	4	7.3*	2	9.7*	6.6*
COc1ccc(S[C@]2(C(=O)N3CCN(C(C)=O)CC3)CC(=O)N(C(=O)Nc3ccc(C)c(Cl)c3)[C@@H]2c2ccc(OC)cc2)cc1	-2	.	-1	-1	2	.	.
CCCCn1c(N)c(N(C)C(=O)c2ccc(Br)o2)c(=O)[nH]c1=O	-1	0	1	4.6*	1	0	2
C[C@H](CO)N1C[C@H](C)[C@H](CN(C)C(=O)Nc2ccc(N3CCCCC3)cc2)OCc2cnnn2CCCC1=O	-1	.	-2	0	1	.	.
Nc1c(C(=O)Nc2ccc3c(c2)OCCO3)nnn1Cc1cccc(F)c1	-1	2	0	7.7*	7	9.4*	5.3*
SMILES	ssDAF12 agonist	DAX1 inh-1	hcDAF12 agonist	DAX1 inh-2	hgDAF-12 ag	DAX1 conf	SF1 mutant ctr
CCC(C)[C@@H](C(=O)OC)N(Cc1cn(Cc2ccccc2)nn1)S(=O)(=O)c1ccccc1Br (some centres not stated)	-1	.	-1	0	-1	.	.
COc1ccc(/C=C/c2cc(C(=O)O)c3ccccc3n2)cc1	1.0*	0	6.0*	4.5*	13*	9.8*	3.2*
O=C(CN1C(=O)NC2(CCCCCC2)C1=O)c1ccc(F)cc1	0	0	2	0	2	.	.
COc1ccc(Br)cc1/C=N/Nc1cccc(C(=O)O)c1	0	0	1	1	0	.	.
COc1ccc(-c2coc3cc(O)ccc3c2=O)cc1O	0	4	1	5.0*	13*	6.5*	3.3*
COc1ccc(-c2coc3cc(OC4OC(CO)C(O)C(O)C4O)cc(O)c3c2=O)cc1 (configuration not stated)	0	2	5	11*	11*	11*	5.7*
CC(C)(C)NC(=O)C[C@H]1C[C@H](C(=O)N2CCCCC2)[C@@]2(CCc3ccccc3)c3[nH]c4cc(-c5ccco5)ccc4c3CCN2C1=O	-1	0	-2	6.1*	-3	0	-1
COc1ccc(C2Nc3cccc(O)c3C(=O)N2Cc2ccccc2)cc1COc1ccc(NC(C)=O)cc1 (configuration not stated)	0	.	0	-2	0	.	.
CCCN(CCC)c1ncnc2c1cnn2-c1ccc(OC)cc1	0	1	5	5.3*	10	14*	3.1*
Clc1ccccc1CSc1cnnc2ccccc12	-1	1	2	5.3*	6	3	1
CCCC/C=C1/C(c2ccccc2)N(Cc2ccc(OC)cc2OC)C2=NC(c3ccccc3)CC(=O)N21 (configuration not stated)	-2	.	-1	.	5	.	.
Cc1cc(C(=O)OCC(=O)NC(C)c2ccccc2)c(C)o1 (configuration not stated)	-1	0	-2	-1	-2	.	.
CCCCS/C(N)=N/N=C/c1cc(C)ccc1O	0	1	0	0	6	.	.
CNc1nnc(SCC(=O)c2cc(C)n(C3CC3)c2C)s1	-1	0	3	5.0*	5	6.7*	3
CCCC[C@H]1C2CC(OC(=O)Nc3ccc(C)cc3)C(C2)[C@H]2CCCCN21 (some centres not stated)	-1	.	0	0	-1	.	.
N#Cc1cccc(NC(=O)OC2CC3CC2[C@H]2CCCCN2C3)c1 (some centres not stated)	-1	.	-2	-1	0	.	.
COc1ccc(C(CNC(=O)c2cccc(S(=O)(=O)N3CCCC3)c2)N2CCCC2)cc1 (configuration not stated)	-1	1	0	5.6*	3	3	3
CN(C)c1ccc(C=Nc2ccccc2C(N)=O)cc1	1.9*	-3	10*	5.8*	10	19*	9.1*
Clc1ccc(-c2nc3ccc(Br)cn3c2Cc2ccsc2)cc1	1	.	2	5.2*	8	5.2*	2
